Assay outcomes (PubChem BioAssay)
Hits are enriched below; roughly 1.2% of the tested compounds scored in any of these assays.
RAD52 anneal inh: blocks human RAD52 DNA annealing | AID 651710 | inhibition, % at 18.7 µM | recombinant RAD52 DNA annealing, FRET fluorescence | hit rate 0.46% among 360,000 | P43351;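 active means every replicate showing at least 50% inhibition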
Target sequence (P43351 whole entry, looked up): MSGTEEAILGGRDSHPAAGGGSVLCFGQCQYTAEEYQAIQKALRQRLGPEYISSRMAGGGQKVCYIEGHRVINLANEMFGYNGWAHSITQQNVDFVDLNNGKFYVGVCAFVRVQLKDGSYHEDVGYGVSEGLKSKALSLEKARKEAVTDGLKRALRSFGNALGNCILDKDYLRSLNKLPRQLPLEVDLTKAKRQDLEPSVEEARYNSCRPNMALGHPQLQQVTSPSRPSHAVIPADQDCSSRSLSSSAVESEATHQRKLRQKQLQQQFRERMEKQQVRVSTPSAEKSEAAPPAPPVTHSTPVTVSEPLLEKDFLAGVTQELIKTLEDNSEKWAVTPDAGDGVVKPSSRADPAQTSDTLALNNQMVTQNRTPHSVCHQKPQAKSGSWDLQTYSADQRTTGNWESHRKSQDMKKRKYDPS
RAD54 inh: inhibitors of human RAD54 branch migration. RAD54 Holliday junction branch migration, FAM/BHQ fluorescence. hit rate 0.14% among 360,000. AID 602329. inhibition, % at 10.4 µM;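 active means mean normalized replicate activity at least 40 and at least half of replicates scoring 40 or more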;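 further: inhibitors cause a drop in the FAM fluorescence signal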
CASP6 VEID inh: caspase-6 (human) enzyme inhibition; purified caspase-6, Z-VEID-R110 cleavage fluorescence; hit rate 0.53% among 350,000; inhibition, % at 12.5 µM; AID 686996; P55212;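 active means mean inhibition across replicates at least about 35%, with every replicate also reaching that limit, limit read from the data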
Target sequence (P55212 24-179 limits assumed): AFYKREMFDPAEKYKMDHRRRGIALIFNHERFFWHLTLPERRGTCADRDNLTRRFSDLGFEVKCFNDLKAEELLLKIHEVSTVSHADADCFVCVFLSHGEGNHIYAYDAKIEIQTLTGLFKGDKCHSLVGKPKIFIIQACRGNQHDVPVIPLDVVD
Target sequence (P55212 194-293 limits assumed): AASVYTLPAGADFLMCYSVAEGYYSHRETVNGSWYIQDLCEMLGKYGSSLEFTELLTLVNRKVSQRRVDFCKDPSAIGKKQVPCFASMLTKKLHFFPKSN
NSD2 inh: inhibitors of human histone methyltransferase NSD2; hit rate 0.54% among 310,000; NSD2 peptide methylation, AlphaScreen, 120 min; inhibition, % at 12.5 µM; O96028; in the data active means inhibition above about 50%
N-glyco inh: blocks N-linked glycosylation in D54 reporter cells; reporter increase, % at 12.5 µM; D54 ERlucT glycosylation luciferase reporter, 24 h; percent of 100 nM tunicamycin response; hit rate 0.23% among 360,000;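 active means mean luciferase reporter signal, scaled so untreated is 0 and the glycosylation-blocking control 100, at or above a set limit in every replicate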;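 further: luciferase carries N-glycosylation sites so blocking glycosylation raises the light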
RAD52 DNA ctr: binds DNA, flagging false RAD52 inhibitor hits; shares compounds with RAD52 anneal inh; Salmon sperm DNA/acridine orange FP displacement, DNA binding; AC50, µM; hit rate 8% among 1,000; AID 652128;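 active means fitted half-maximal concentration for signal loss at or below twice the highest dose tested, in every separate run, actives reach about 64 µM in these data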
Numbers stand for hits; 0 = inactive; - = no result given.

SMILES | RAD52 anneal inh | RAD54 inh | CASP6 VEID inh | NSD2 inh | N-glyco inh | RAD52 DNA ctr
CCOc1ccc2c(C)nc(NC3=NC(C)(C)C=C(C)N3)nc2c1 | 91 | 0 | 0 | 0 | 0 | 0
CCN(CC)CCCN(C(=O)c1ccc(OC)cc1)c1nc(-c2ccc(OC)cc2)cs1 | 56.9 | 0 | 0 | 0 | 0 | 0
C#CCOCCOCCOCCNc1nc(N2CCN(C(=O)[C@H](CCCCN)n3cc(CN)nn3)CC2)nc(N2CCN(C(=O)[C@H](CCCCN)n3cc([C@@H](N)[C@H](C)CC)nn3)CC2)n1 | 72 | 79 | 0 | - | 0 | 37µM
CC1=NN(c2ccc([N+](=O)[O-])cc2)C(=O)/C1=C\N(C)C | 0 | - | 0 | 0 | 0 | -
Cc1ccc(S(=O)(=O)N[C@@H]2CC[C@@H](CCn3cc(-c4ccccc4F)nn3)O[C@@H]2CO)cc1 | - | 0 | 0 | - | - | -
COc1ccc(NC(=O)N(C)C[C@@H]2OCCCC[C@@H](C)Oc3ccc(NC(=O)Nc4cccc5ccccc45)cc3C(=O)N([C@@H](C)CO)C[C@@H]2C)cc1 | - | 0 | - | - | - | -
CN(C)CCNc1ncnc2c1sc1nc(-c3ccccc3)c3c(c12)CCCC3 | 69.6 | 0 | 0 | - | 0 | 0
CN(C)CCCN(C(=O)c1ccc(C(=O)c2ccccc2)cc1)c1nc2cc3c(cc2s1)OCO3 | 62 | 0 | 0 | 0 | 0 | 0
OC(CN1CCCCC1)Cn1c2ccccc2c2cc(Br)ccc21 (stereo not given) | 57.5 | 0 | 0 | 0 | 0 | 0
COc1ccc(NC(=O)Nc2ccc3c(c2)C(=O)N([C@H](C)CO)C[C@@H](C)[C@@H](CN(C)S(=O)(=O)c2ccc(F)cc2)OCCCC[C@@H](C)O3)cc1 | 0 | 0 | 0 | - | - | -
CCCNC(=O)N1C[C@@H](O)COC[C@@H]2O[C@H](CC(=O)N[C@@H]3CCN(Cc4ccccc4)C3)CC[C@H]21 | - | 0 | - | - | - | -
Nc1ccc2nc(CCCO)[nH]c2c1 | 93.2 | 0 | 0 | - | 0 | 0
COc1ccc2c3c([nH]c2c1)C(C)N(CCC(=O)NN)CC3 (stereo not given) | 79.3 | 0 | 0 | 0 | 0 | 0
Cc1ccc(S(=O)(=O)Nc2ccc3c(c2)C(=O)N([C@H](C)CO)C[C@H](C)[C@H](CN(C)Cc2ccncc2)OCCCC[C@H](C)O3)cc1 | 0 | 0 | 0 | - | - | -
CCOc1ccc(NCc2cccn2-c2nnc(N3CCC(C(=O)NCCCN4CCCCC4C)CC3)s2)cc1 (stereo not given) | 80 | 0 | 0 | 0 | 0 | 0
Cc1noc(C)c1NC(=O)NCC[C@@H]1CC[C@H](NC(=O)c2ccncc2)[C@H](CO)O1 | 0 | 0 | 0 | - | - | -
C#CCOCCOCCOCCNc1nc(N2CCN(C(=O)[C@H](CCCN=C(N)N)n3cc(C(N)[C@@H](C)CC)nn3)CC2)nc(N2CCN(C(=O)[C@H](CCCCN)n3cc([C@@H](N)[C@H](C)CC)nn3)CC2)n1 (stereo not given in full) | 63 | 0 | - | - | 0 | 0
CN1CCN(c2nc(-c3ccc(Cl)s3)cs2)CC1 | 51.4 | - | 0 | 0 | 0 | 0
CN(C)CCN(C(=O)c1ccc2c(c1)CCCC2)c1nc2cc3c(cc2s1)OCCO3 | 72 | 0 | 0 | 0 | 0 | 0
Cc1ccc(S(=O)(=O)Nc2cccc3cccnc23)cc1 | - | 0 | - | 0 | 0 | -
O=C(C=Cc1ccc2c(c1)OCO2)c1ccccc1 | 0 | 0 | 0 | 0 | 0 | -
NC(N)=Nc1cc2ccccc2c2ccccc12 | 56 | - | - | 0 | - | 0
COc1ccc(-c2cc(CNc3nc(NCc4ccccc4OC)nc4ccsc34)on2)cc1 | 61 | 0 | 0 | 0 | 0 | 0
CCN(CC)CCCNC(=O)c1[nH]c2ccccc2c1Sc1ccc(Cl)cc1 | 70 | 0 | 0 | 0 | 0 | 0
COc1ccc(S(=O)(=O)Nc2cccc3c2O[C@H](CN(C)C)[C@H](C)CN([C@H](C)CO)C3=O)cc1 | 0 | 0 | 0 | - | - | -
SMILES | RAD52 anneal inh | RAD54 inh | CASP6 VEID inh | NSD2 inh | N-glyco inh | RAD52 DNA ctr
C[C@@H]1ON(C)[C@H]2C[C@H]3c4cc(Nc5ccccc5)ccc4CCN3C[C@@H]12 | 0 | - | 0 | - | - | -
CC(CC(=O)c1ccc(F)cc1)N1CCN(c2ccccc2)CC1 (stereo not given) | 79.7 | - | 0 | 0 | 0 | 0
NC(N)=N/N=C/c1ccc(OCc2ccccc2Cl)cc1 | 0 | 0 | 0 | 0 | 0 | 0
COc1cc(C(=O)N2CCC(N3CCN(C)CC3)CC2)ccc1Nc1ncc2c(n1)N(C)c1ccccc1C(=O)N2C | 76.7 | - | 0 | - | - | 0
O=C(Nc1cccc(F)c1)N1C[C@@H]2N[C@H](C1)C2c1ccc(-c2ccncc2)cc1 (stereo not given in full) | 0 | - | 0 | - | - | -
CCn1c(C)nc2cc(OC)ccc21 | 0 | 0 | 0 | 0 | 0 | -
CN(C)CCCN(C(=O)c1ccc2c(c1)CCCC2)c1nc2c(F)cccc2s1 | 75 | 0 | 0 | 0 | 0 | 0
COc1ccc(-c2nc(NCCCN(C)C)c3ccccc3n2)cc1 | 87 | 90 | 0 | 0 | 43 | 0
C#CCOCCOCCOCCNc1nc(N2CCN(C(=O)[C@H]([C@@H](C)CC)n3cc(CCCCN)nn3)CC2)nc(N2CCN(C(=O)[C@H](CCCCN)n3cc(CCCC)nn3)CC2)n1 | 54 | 0 | 0 | - | 0 | 0
CCN(CC)Cc1c(O)c(Cl)cc2c(C)c(C)c(=O)oc12 | - | 0 | - | 0 | 0 | -
CO[C@@H]1CN(C)C(=O)c2ccc(NC(=O)Nc3cccc(Cl)c3)cc2OC[C@H](C)NC[C@@H]1C | 0 | 0 | 0 | - | - | -
Cc1cc(C)c2nc(N(CCCN(C)C)C(=O)c3ccc(S(=O)(=O)N4CCCCCC4)cc3)sc2c1 | 61 | 0 | 0 | - | 0 | 0
COc1ccc(NC(=O)Nc2cccc3c2O[C@@H](CN(C)C)[C@H](C)CN([C@H](C)CO)C3=O)cc1 | 0 | 0 | 0 | - | - | -
CCOC(=O)/C(C#N)=C/c1cccn1-c1ccc(Cl)cc1 | 0 | 0 | 0 | 0 | 0 | -
C[C@@H]1CN([C@@H](C)CO)C(=O)c2cc(C3=CCCCC3)cnc2O[C@@H]1CN(C)C(=O)c1ccncc1 | 0 | 0 | 0 | - | - | -
Cc1noc(C)c1S(=O)(=O)Nc1ccc2c(c1)C(=O)N([C@@H](C)CO)C[C@H](C)[C@H](CN(C)S(=O)(=O)c1ccc(F)cc1)OCCCC[C@@H](C)O2 | 0 | 0 | 0 | - | - | -
CO[C@H]1CN(C)C(=O)c2ccc(NC(=O)Nc3cccc(Cl)c3)cc2OC[C@@H](C)NC[C@@H]1C | 0 | 0 | 0 | - | - | -
